Test results taken from PubChem BioAssay (Tox21).
Results filed as inconclusive are left out. Entries that show only a call come without a potency. Active and inactive are the calls of the source. The call rests on the fitted dose curve; in most records, active means well fitted curve in the direction sought with a large enough effect in the repeat runs; inconclusive means weak or mixed curves; inactive means no such curve, though single readings can be large; an effect the other way counts as inactive or inconclusive.

tested on: not listed separately; assay: qHTS assay to identify small molecule agonists of the retinoic acid receptor (RAR) signaling pathway (AID 1159553); conditions: C3RL4 RARE luciferase reporter, agonist, 6 h; series mostly up to 73.3 µM
Procedure, shortened: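 6 hr compound exposure (DMSO vehicle) of overnight-plated C3RL4 RARE-luc cells at 37 C; luminescence quantified after 30 min RT with luciferase reagent.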
Potency means the concentration at half of the fitted maximal effect.

SMILES	Potency
CCCCCCCCCCCCCCCS(=O)(=O)Oc1ccccc1	inactive
COc1ccc(-c2ccc3cc(C(=O)O)ccc3c2)cc1C12CC3CC(CC(C3)C1)C2	0.0298 µM (active)
CCCN(CCC)C(=O)C(CCC(=O)OCCCN1CCN(CCOC(=O)Cc2c(C)n(C(=O)c3ccc(Cl)cc3)c3ccc(OC)cc23)CC1)NC(=O)c1ccccc1 (configuration not stated)	inactive
CCCCCCC[N+](CC)(CC)CCCCc1ccc(Cl)cc1	inactive
NNc1nc(-c2ccccc2)cs1	70.5 µM (active)
CCOc1ccc2nc3cc(N)ccc3c(N)c2c1	inactive
OCc1c[nH]c2ccccc12	inactive
Cn1cc(C(=O)[C@@H]2CCc3nc[nH]c3C2)c2ccccc21	inactive
O=C(Nc1ccc(Oc2ccc(Cl)cc2)c(Cl)c1)c1cc(I)cc(I)c1O	inactive
CN(C)CCCOC1(Cc2ccccc2)CCCCCC1	inactive
COc1cccc2c1C(=O)c1c(O)c3c(c(O)c1C2=O)C[C@@](O)(C(=O)CO)C[C@@H]3O[C@H]1C[C@H](N)[C@H](O[C@@H]2CCCCO2)[C@H](C)O1	inactive
Cc1c(C)c2c(c(C)c1OC(=O)CCC(=O)O)CC[C@@](C)(CCC[C@H](C)CCC[C@H](C)CCCC(C)C)O2	inactive

tested on: not listed separately; assay: qHTS assay to identify small molecule antagonists of the estrogen related receptor (ERR) signaling pathway from Tox21 library - cell viability counter screen (AID 1224834); conditions: ERR reporter cells viability, CellTiter-Fluor, 17.5 h; series mostly up to 92.4 µM; further: nearly all actives have a fitted effect of over 30% in size
Procedure, shortened: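 Seeded ERR cells were rested 6 h at 37 C/5% CO2 before compounds, positive and negative controls or DMSO were added. Incubation continued for 17.5 h, and viability was then quantified by CellTiter-Fluor fluorescence.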

SMILES	Potency
CCCCCCCCCCCCCCCS(=O)(=O)Oc1ccccc1	inactive
CCC1=C[C@@H]2CN(C1)Cc1c([nH]c3ccccc13)[C@@](C(=O)OC)(c1cc3c(cc1OC)N(C)[C@H]1[C@@](O)(C(=O)OC)[C@H](OC(C)=O)[C@]4(CC)C=CCN5CC[C@]31[C@@H]54)C2	0.0188 µM (active)
NC(=NCCCCCCN=C(N)/N=C(\N)Nc1ccc(Cl)cc1)/N=C(\N)Nc1ccc(Cl)cc1	54.2 µM (active) [middle of 4 runs]
CCN1/C(=C/C=C/c2sc3ccccc3[n+]2CC)Sc2ccccc21	5.8 µM (active)
O=C(Nc1cccc(Cl)c1)OCC#CCCl	54.5 µM (active)
CCCN(CCC)C(=O)C(CCC(=O)OCCCN1CCN(CCOC(=O)Cc2c(C)n(C(=O)c3ccc(Cl)cc3)c3ccc(OC)cc23)CC1)NC(=O)c1ccccc1 (configuration not stated)	23.7 µM (active)
N#CSc1ccc(N)c([N+](=O)[O-])c1	54.8 µM (active)
Cc1cc(O)c(Cl)c(C)c1Cl	inactive
CCC(C)Nc1ccc(NC(C)CC)cc1 (configuration not stated)	19.7 µM (active)
CN1CCC(Nc2ncc3ncnc(Nc4ccc(F)c(Cl)c4)c3n2)CC1	26.6 µM (active)
Oc1ccc2cc(SSc3ccc4cc(O)ccc4c3)ccc2c1	61.1 µM (active)
CCCCCCC[N+](CC)(CC)CCCCc1ccc(Cl)cc1	23.7 µM (active)
CCCCCCCCCCCCCC[P+](CCCC)(CCCC)CCCC (tested in a mixture with another compound)	24.5 µM (active)
CCN(Cc1cccnc1)C(=O)c1cccc(Cl)c1[C@]1(C)C(=O)N(Cc2ccc(OC)cc2OC)c2ccc(Cl)cc21	28.6 µM (active)
Cc1ccc(O)c(C(C)(C)C)c1	inactive
NNc1nc(-c2ccccc2)cs1	7.05 µM (active)
CC(=O)S[C@@H]1CC2=CC(=O)CC[C@]2(C)[C@H]2CC[C@@]3(C)[C@@H](CC[C@@]34CCC(=O)O4)[C@H]12	inactive
O=C(NOCC1CC1)c1ccc(F)c(F)c1Nc1ccc(I)cc1Cl	18.8 µM (active)
Cn1cc(C(=O)[C@@H]2CCc3nc[nH]c3C2)c2ccccc21	inactive
O=C(Nc1ccc(Oc2ccc(Cl)cc2)c(Cl)c1)c1cc(I)cc(I)c1O	inactive
Cc1cccc(CN2CCN(C(c3ccccc3)c3ccc(Cl)cc3)CC2)c1 (configuration not stated)	inactive
CN(C)CCCOC1(Cc2ccccc2)CCCCCC1	inactive
COc1cccc2c1C(=O)c1c(O)c3c(c(O)c1C2=O)C[C@@](O)(C(=O)CO)C[C@@H]3O[C@H]1C[C@H](N)[C@H](O[C@@H]2CCCCO2)[C@H](C)O1	9.44 µM (active)
CCN(CC)CCCC(C)Nc1c2ccc(Cl)cc2nc2ccc(OC)cc12 (configuration not stated)	5.96 µM (active)
CC(C)n1nc(-c2cc3cc(O)ccc3[nH]2)c2c(N)ncnc21	1.33 µM (active)
Cc1c(C)c2c(c(C)c1OC(=O)CCC(=O)O)CC[C@@](C)(CCC[C@H](C)CCC[C@H](C)CCCC(C)C)O2	inactive
C[C@@H]1C[C@H]2[C@@H]3CCC4=CC(=O)C=C[C@]4(C)[C@@]3(Cl)[C@@H](O)C[C@]2(C)[C@@]1(OC(=O)c1ccco1)C(=O)CCl	23.7 µM (active)

target: Luciferin 4-monooxygenase (Photinus pyralis) (UniProt P08659); assay: qHTS assay to identify small molecule inhibitors of firefly luciferase (AID 1224835); further: nearly all actives have a fitted effect of over 25% in size; conditions: purified P. pyralis luciferase, luminescence inhibition; series mostly up to 115 µM
Sequence (P08659 whole entry, looked up): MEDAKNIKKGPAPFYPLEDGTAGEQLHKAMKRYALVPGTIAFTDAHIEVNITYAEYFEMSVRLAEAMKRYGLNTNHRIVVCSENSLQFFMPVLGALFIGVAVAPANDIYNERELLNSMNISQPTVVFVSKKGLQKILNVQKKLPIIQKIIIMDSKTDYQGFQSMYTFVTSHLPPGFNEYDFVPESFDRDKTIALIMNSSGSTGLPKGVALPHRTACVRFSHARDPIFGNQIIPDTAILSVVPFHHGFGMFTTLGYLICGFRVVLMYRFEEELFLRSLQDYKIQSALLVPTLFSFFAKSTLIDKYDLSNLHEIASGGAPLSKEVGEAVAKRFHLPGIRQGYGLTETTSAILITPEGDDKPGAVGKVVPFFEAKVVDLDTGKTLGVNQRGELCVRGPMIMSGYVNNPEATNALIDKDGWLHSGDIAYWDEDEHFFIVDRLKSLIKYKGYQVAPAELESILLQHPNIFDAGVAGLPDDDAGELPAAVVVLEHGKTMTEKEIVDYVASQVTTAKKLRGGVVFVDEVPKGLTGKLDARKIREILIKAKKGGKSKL
Procedure, shortened: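 Biochemical qHTS: compounds run as interplate titrations against purified firefly enzyme, with D-luciferin and ATP each at its KM concentration. Light output recorded by CCD imaging.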

SMILES	Potency
CCCCCCCCCCCCCCCS(=O)(=O)Oc1ccccc1	inactive
CCC1=C[C@@H]2CN(C1)Cc1c([nH]c3ccccc13)[C@@](C(=O)OC)(c1cc3c(cc1OC)N(C)[C@H]1[C@@](O)(C(=O)OC)[C@H](OC(C)=O)[C@]4(CC)C=CCN5CC[C@]31[C@@H]54)C2	inactive
NC(=NCCCCCCN=C(N)/N=C(\N)Nc1ccc(Cl)cc1)/N=C(\N)Nc1ccc(Cl)cc1	inactive
CCN1/C(=C/C=C/c2sc3ccccc3[n+]2CC)Sc2ccccc21	9.52 µM (active)
O=C(Nc1cccc(Cl)c1)OCC#CCCl	44.8 µM (active)
COc1ccc(-c2ccc3cc(C(=O)O)ccc3c2)cc1C12CC3CC(CC(C3)C1)C2	inactive
CCCN(CCC)C(=O)C(CCC(=O)OCCCN1CCN(CCOC(=O)Cc2c(C)n(C(=O)c3ccc(Cl)cc3)c3ccc(OC)cc23)CC1)NC(=O)c1ccccc1 (configuration not stated)	inactive
CCCCN(CCCC)c1ccc(C(=O)c2ccccc2C(=O)O)c(O)c1	inactive
Nc1c2ccccc2nc2ccccc12	inactive
Cc1cc(O)c(Cl)c(C)c1Cl	inactive
CCC(C)Nc1ccc(NC(C)CC)cc1 (configuration not stated)	40.7 µM (active)
CN1CCC(Nc2ncc3ncnc(Nc4ccc(F)c(Cl)c4)c3n2)CC1	inactive
CCCCCCC[N+](CC)(CC)CCCCc1ccc(Cl)cc1	inactive
CCCCCCCCCCCCCC[P+](CCCC)(CCCC)CCCC (tested in a mixture with another compound)	inactive
CCN(Cc1cccnc1)C(=O)c1cccc(Cl)c1[C@]1(C)C(=O)N(Cc2ccc(OC)cc2OC)c2ccc(Cl)cc21	inactive
Cc1ccc(O)c(C(C)(C)C)c1	inactive
NNc1nc(-c2ccccc2)cs1	32.6 µM (active)

SMILES	Potency
CCOc1ccc2nc3cc(N)ccc3c(N)c2c1	inactive
CC(=O)S[C@@H]1CC2=CC(=O)CC[C@]2(C)[C@H]2CC[C@@]3(C)[C@@H](CC[C@@]34CCC(=O)O4)[C@H]12	inactive
O=C(NOCC1CC1)c1ccc(F)c(F)c1Nc1ccc(I)cc1Cl	inactive
CNCc1cc(F)ccc1Oc1ccc(Cl)c(Cl)c1	inactive
Cn1cc(C(=O)[C@@H]2CCc3nc[nH]c3C2)c2ccccc21	inactive
Nc1ccc2c3c(cccc13)-c1ccccc1-2	22.7 µM (active)
O=C(Nc1ccc(Oc2ccc(Cl)cc2)c(Cl)c1)c1cc(I)cc(I)c1O	inactive
Cc1cccc(CN2CCN(C(c3ccccc3)c3ccc(Cl)cc3)CC2)c1 (configuration not stated)	inactive
CN(C)CCCOC1(Cc2ccccc2)CCCCCC1	inactive
c1cc(C(c2ccc(OCC3CO3)cc2)c2ccc(OCC3CO3)cc2)ccc1OCC1CO1 (configuration not stated)	inactive
CCCCCCCCn1sc(Cl)c(Cl)c1=O	3.56 µM (active)
CCCCCCCCS(=O)C(C)Cc1ccc2c(c1)OCO2 (configuration not stated)	inactive
CCN(CC)CCCC(C)Nc1c2ccc(Cl)cc2nc2ccc(OC)cc12 (configuration not stated)	inactive
CC(C)n1nc(-c2cc3cc(O)ccc3[nH]2)c2c(N)ncnc21	inactive
Cc1c(C)c2c(c(C)c1OC(=O)CCC(=O)O)CC[C@@](C)(CCC[C@H](C)CCC[C@H](C)CCCC(C)C)O2	inactive
C[C@@H]1C[C@H]2[C@@H]3CCC4=CC(=O)C=C[C@]4(C)[C@@]3(Cl)[C@@H](O)C[C@]2(C)[C@@]1(OC(=O)c1ccco1)C(=O)CCl	inactive
